According to PubChem BioAssay (Tox21):
“And” between values parts separate entries of the source, which are not always exact repeats. Identical values can stand only once. Results filed as inconclusive are left out. A call without a number means that no potency is given here. Where a structure was tested more than once in an assay, its records may differ in their call. The source made the active and inactive calls. Calls follow the shape of the dose curve; as a rule, active = well fitted cell-killing curve with a large enough effect in the repeat runs; inconclusive = weak or mixed curves, or effect the other way; inactive = no such curve, though single readings can be large or run the other way.
Potency is read from the fitted curve at half-maximal effect.

Assay: qHTS assay to identify small molecule agonists of the vitamin D receptor (VDR) signaling pathway - cell viability counter screen (AID 743224); also: nearly all actives have a fitted effect of over 50% in size
Conditions: VDR-bla HEK293T viability, CellTiter-Glo luminescence, 16 h; series mostly up to 62.6 µM
Source text: U.S. Tox21 Program National Center for Advancing Translational Sciences [NCATS] NIH Chemical Genomics Center [NCGC] U.S. Environmental Protection Agency [EPA] National Institutes of Environmental Health Sciences [NIEHS] National Toxicology Program [NTP] U.S. Food and Drug Administration [FDA] Tox21 Assay Overview: The vitamin D receptor (VDR), a member of nuclear hormone receptor superfamily, plays a critical role in calcium homeostasis and bone metabolism. It is also involved in cell differentiation and growth, and thrombogenicity. […] The cytotoxicity of the Tox21 compound library against the VDR-bla cell line was tested in parallel by measuring the cell viability using CellTiter-Glo assay (Promega, Madison, WI) in the same wells.
Tox21 Assay Protocol Summary: VDR-bla cells were dispensed at 2,000 cells/6 uL/well into black wall/clear-bottom 1536-well plates using a Multidrop Combi (Thermo Fisher Scientific, Waltham, MA) dispenser. After the assay plates were incubated at a 37C and 5% CO2 for 4 h, 23 nL of compounds dissolved in DMSO, positive controls or DMSO only was transferred to the assay plate by a Pintool station (Kalypsys, San Diego, CA). The plates were incubated at 37C and 5% CO2 for 16 h. After 1 uL of LiveBLAzerTM B/G FRET substrate was added using a Bioraptr Flying Reagent Dispenser (FRD) workstation (Beckman Coulter, Indianapolis, IN, USA), the plates were incubated at room temperature for 2 h, and fluorescence intensity was measured by an Envision plate reader (PerkinElmer, Shelton, CT). For cell viability readout that measures cytotoxicity, 3 ul/well of CellTiter-Glo reagent was added into the assay plates using a FRD. After 30 min incubation at room temperature, the luminescence intensity in the plates was measured using a ViewLux (PerkinElmer) plate reader.
With CCCCCCCCC the Potency was “inactive”. In the case of NC(=O)NNc1ccccc1, the Potency is reported as “inactive”. With Oc1c(Cl)cc(Cl)c(Cl)c1Cl the Potency was “inactive”. In the case of CCc1ccc(O)cc1, the Potency is reported as “inactive”. With CC(=O)CCc1ccccc1 the Potency was “inactive”. For Clc1cc(Cl)c(Cl)cc1Cl, the Potency was “inactive”. With C=C(C)C(=O)OCCCCCCCCCCCC the Potency was “inactive”. With O=C1CCCCC1 the Potency was “inactive”. In the case of Nc1c(S(=O)(=O)O)cc(Br)c2c1C(=O)c1ccccc1C2=O, the Potency is reported as “inactive”. For COCC(C)O (stereo not given), the Potency was “inactive”. In the case of OC1CCCC1, the Potency is reported as “inactive”. For C=C(C)C(=O)OCCC[Si](OC)(OC)OC, the Potency was “inactive”. With O=C(c1ccc(O)cc1)c1ccc(O)cc1O the Potency was “inactive”. With OCC1CCCO1 (stereo not given) the Potency was “inactive”. In the case of O=S(=O)(Oc1ccc(Cl)cc1Cl)c1ccccc1, the Potency is reported as “inactive”. With CCCCC/C=C\C/C=C\CCCCCCCC(=O)OC the Potency was “inactive and 49 µM (active)”. In the case of CCCCOCCOCCOC(=O)CCCCC(=O)OCCOCCOCCCC, the Potency is reported as “inactive”. For CC1(C)O[C@@H]2C[C@H]3[C@@H]4C[C@H](F)C5=CC(=O)CC[C@]5(C)[C@H]4[C@@H](O)C[C@]3(C)[C@]2(C(=O)CO)O1, the Potency was “inactive”. With C=C(C#N)C(=O)OCC the Potency was “inactive”. For C[C@@H]1O[C@@H](OC[C@H]2O[C@@H](Oc3c(-c4ccc(O)c(O)c4)oc4cc(O)cc(O)c4c3=O)[C@H](O)[C@@H](O)[C@@H]2O)[C@H](O)[C@H](O)[C@H]1O, the Potency was “inactive”. For CN(C)c1cccc(O)c1, the Potency was “inactive”. For Cc1cc(NS(=O)(=O)c2ccc(N)cc2)no1, the Potency was “inactive”. For CNC[C@H](O)[C@@H](O)[C@H](O)[C@H](O)CO, the Potency was “inactive”. With Nc1nc2ncc(CNc3ccc(C(=O)N[C@@H](CCC(=O)O)C(=O)O)cc3)nc2c(=O)[nH]1 the Potency was “inactive”. With Oc1ccc(OCc2ccccc2)cc1 the Potency was “inactive”. In the case of O=C1N=C(O)CN1/N=C/c1ccc(-c2ccc([N+](=O)[O-])cc2)o1, the Potency is reported as “inactive”. With CCCCC(CC)C(=O)OCCOCCOCCOC(=O)C(CC)CCCC (stereo not given) the Potency was “inactive”. For CC#C[C@]1(O)CC[C@H]2[C@@H]3CCC4=CC(=O)CCC4=C3[C@@H](c3ccc(N(C)C)cc3)C[C@@]21C, the Potency was “inactive”. In the case of NCc1cccc(CN)c1, the Potency is reported as “inactive”. For COC(=O)Nc1nc2ccc(Sc3ccccc3)cc2[nH]1, the Potency was “inactive”. With CC(C)(N=C=O)c1cccc(C(C)(C)N=C=O)c1 the Potency was “inactive”. For O=Nc1ccc(O)cc1, the Potency was “inactive”. For c1ccc2[nH]cnc2c1, the Potency was “inactive”. With CCCCCCC(C)(C)S the Potency was “inactive”. For O=c1c(-c2ccc(O)cc2)coc2cc(O)ccc12, the Potency was “inactive”. For CC1Cc2ccccc2N1NC(=O)c1ccc(Cl)c(S(N)(=O)=O)c1 (stereo not given), the Potency was “inactive”. With Cc1cc(Cc2ccc(N)c(C)c2)ccc1N the Potency was “inactive”. For O=C(Oc1ccccc1)c1ccc(O)cc1, the Potency was “inactive”. For Clc1ccc(Cl)c(Cl)c1Cl, the Potency was “inactive”. For OC[C@@H](O)[C@H](O)[C@H](O)[C@@H](O)CO, the Potency was “inactive”.
